# Measured values from PubChem BioAssay (NCI).
# This is part of a sample that, as a whole, favours compounds with a hit. Of some 83,000 tested, about 20% had one in any assay.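 Single-dose data. Exposure time 48 hours. Values below 10 considered active.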 A number with no mark means an inactive call. Activity calls are given as the source filed them.
# Tested on: HL-60(TB) leukemia
# Assay: NCI-60 one-dose screen, 48 h (100 = growth as untreated, 0 = no growth, -100 = all killed)
# Conditions: 10 µM unless noted
row,SMILES,growth
1,N#Cc1ccc(O)c(C2=NCC(Cc3ccccc3)O2)c1 (stereo not given),44%
2,Oc1nc(NCc2ccccc2)sc1/C=C1\C=Nc2ncccc21,36.4%
3,CC/C=C\C[C@H](F)C/C=C1/C(=O)C=C[C@@H]1C/C=C\CCCC(=O)O,-16.1% (active)
4,COc1cc2c(cc1O)CCc1cc(O)cc(OC)c1-2,76.4%
5,COc1ccc(NC(=O)COCCOCCNC[C@@H]2C(=O)O[C@H]3[C@H]2CC/C(COC(=O)OC/C2=C/CC[C@@]4(C)O[C@H]4[C@H]4OC(=O)[C@@H](CN(C)C)[C@@H]4CC2)=C\CC[C@@]2(C)O[C@@H]32)c(O)c1C(N)=O,-48.2% (active)
6,COC1=CC(c2ccc[nH]2)=N/C1=C\c1[nH]c(C)c(CC(=O)OCc2ccccc2)c1CCC(=O)OCc1ccccc1,-31.1% (active)
7,COC(=O)Nc1ccc(-c2nc(-c3cccc(OC)c3)c(-c3ccnc(Br)c3)[nH]2)cc1,44.2%
8,CCOC(=O)c1cc(/C=C/c2ccc(Cl)cc2Cl)on1,74.2%
9,CCn1cnc(C[C@H](NC(=O)[C@@H](NC(=O)Nc2cc(C(F)(F)F)cc(C(F)(F)F)c2)C(C)C)C(=O)OC)c1,-75.7% [100 µM] (active)
10,COc1cc2nccc(Oc3ccc(NC(=O)C4(C(=O)Nc5ccc(F)cc5)CC4)cc3)c2cc1OC,8.85% (active)
11,COc1ccc(-c2cn[nH]c2-c2cc(OC)c(OC)c(OC)c2)cc1,-21.2% (active)
12,CC(C)CNc1nc(N=[N+]=[N-])nc(NCC(C)C)n1,48.9% [100 µM]
13,N#CC[C@H](C1CCCC1)n1cc(-c2ncnc3[nH]ccc23)cn1,97.7%
14,CCCCCCCCCCCCN1C(C)=CS/C1=C\C=C\c1scc(C)[n+]1CCCCCCCCCCCC,-32.3% (active)
15,COc1cc(/C=C/C(=O)N2c3ccccc3CC2C)c(OC)c2c1OCO2 (stereo not given),91.7%
16,COc1ccc(C(c2cc(OC)c(OC)c(OC)c2)n2ccnc2)cc1O (stereo not given),-35.9% (active)
17,O=C(c1ccccc1)N(CCCl)C(=O)N(CCCl)C(=O)c1ccccc1,90.6%
18,O=S(=O)(NCCNc1nccc(-c2c(-c3cccc(O)c3)nc3occn23)n1)c1ccc(Br)cc1,18%

row,SMILES,growth
1,CC(=O)c1cc(Nc2cc(C)nc(N)n2)cc(C(C)=O)c1,96.1%
2,CC1(C)N=C(N)N=C(N)N1c1ccc(Cl)cc1,51.6%
3,Fc1ccccc1Nc1ccc2nnc(-c3ccncc3)n2n1,92.6%
4,Cc1c(Cl)cccc1NC(=S)NC(=O)c1ccccc1,92.9%
5,COc1cc2c(cc1OCCCN1Cc3ccc(OCCCCC(=O)N4CCC(CCN5CCCC5)CC4)cc3C1)N=C(N)C21CCCC1,84.9%
6,COc1ccc(Cn2cc(C(=O)N=Nc3c(O)[nH]c4ccc(Br)cc34)nn2)cc1,85.2%
7,O=C1Nc2ccccc2/C1=C\c1cccc(/C=C2/C(=O)Nc3ccccc32)n1,-48.6% (active)
8,Cc1cc(C2(c3cc(C)c(O)cc3C)OS(=O)(=O)c3ccccc32)c(C)cc1O,87.8%
9,Cc1ccc2nc(/C=C/c3ccc(N(C)C)cc3)cc(C)c2c1,15.2%
10,CCCCCCCCCCCCCCCCS(=O)(=O)Nc1cc(C(=O)NN)cc(C(=O)NN)c1,35.8%
11,COc1c(O)c2c3c(c1OC)-c1ccccc1CC3N(S(=O)(=O)c1ccc(C)cc1)CC2 (stereo not given),5.73% (active)
12,CC1(C)NCCC[C@]2(C)[C@H]3CC=C4[C@@H]5C[C@](C)(COC(=O)c6ccccc6C(=O)O)CC[C@]5(C)CC[C@@]4(C)[C@]3(C)CC[C@@H]12,65.3%
13,CC1=CCC(OC(=O)C(C)(O)CCC(O)(C(=O)OC2(C)C=CC(O)(C(C)C)CC2)C(C)C)(C(C)C)CC1 (stereo not given),110%
14,CCN(Cc1ccc(CN(CC)C(=O)C(Cl)(Cl)Cl)cc1)C(=O)C(Cl)(Cl)Cl,6.38% (active)
15,O=S(=O)(NCCNc1nccc(-c2c(-c3cccc(O)c3)nc3occn23)n1)c1ccccc1,55.3%
16,CCOC(=O)n1cc(-c2nonc2-c2cn(C)c3ccccc23)c2ccccc21,1.6% (active)
17,CO[C@H]1/C=C/O[C@@]2(C)Oc3c(C)c(O)c4c(O)c(c5c(nc6cc(C)ccn65)c4c3C2=O)NC(=O)/C(C)=C\C=C\[C@H](C)[C@H](O)[C@@H](C)C(O)[C@@H](C)[C@H](OC(C)=O)[C@@H]1C (stereo not given in full),102%
